Screening results as filed in PubChem BioAssay.
A selection: hits, their analogues and other compounds. The true share with any hit is near 3.4%.
hcDAF-12 act – activates DAF-12 receptor from parasite H. contortus. HEK293 hcDAF-12 lit1-tk-luc reporter, luminescence; 0% DMSO, 100% Δ7-dafachronic acid. 370,000 tested, 1.4% active. activation, % at 6.8 µM. AID 652067;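 active means activation above the mean of all tested compounds plus 3 SD, cut at about 5.5% in these data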
APP 5'UTR act – activates APP 5'UTR luciferase reporter. SH-SY5Y APP 5'UTR luciferase reporter, luminescence; zero percent = DMSO vehicle wells. activation, % at 2 µM. 190,000 tested, 1% active;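 active means activation above a set limit, based on mean plus 3 SD of controls, cut at about 140% in these data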
ssDAF-12 act – S. stercoralis DAF-12 activation, primary screen | HEK293 ssDAF-12/GRIP1 lit1-tk-luc reporter, luminescence; % of 3 µM dafachronic acid response | activation, % at 6.8 µM | 370,000 tested, 1% active | AID 652126;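 active means activation above the mean over all tested compounds plus 3 SD, cut at about 0.9% in these data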
NF-kB expr up – raises NF-kB expression in human neuronal cells. 190,000 tested, 1.6% active. fold change at 12.5 µM. NF-kB reporter expression; stronger effect = higher value; in the data active means fold change above about 3.3
hgDAF12 agonist – activates the H. glycines DAF-12 receptor ligand-binding domain. activation, % at 6.8 µM. HEK293 GAL4-hgDAF12 UAS-luciferase reporter, agonist luminescence; normalized to butyrate control. AID 687014. 370,000 tested, 1.8% active;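 active means activation above a cutoff set at the mean of all screened compounds plus 3 SD, cut at about 10% in these data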
Each line names hits and unclear results; the compound was inactive in the other large screens.

CCc1ccc(C2=NN(C(=O)OC)C(O)(C(F)(F)F)C2)cc1 (stereo not drawn)	hcDAF-12 act 6.0, APP 5'UTR act 136, ssDAF-12 act 1.0
CC1CCC2(CC1)NC(=O)N(CC(=O)NCCc1c[nH]c3ccccc13)C2=O (stereo not drawn)	none (no result: APP 5'UTR act, NF-kB expr up)
CC(=O)c1cnc(Nc2cccc(Cl)c2Cl)s1	hgDAF12 agonist 13
COC(=O)[C@]12C[C@H](CC(=O)NCCc3ccccc3OC)C(=O)N(Cc3ccc(Cl)cc3Cl)C1=C[C@H](C(C)(C)C)O[C@@H]2C	none (no result: APP 5'UTR act, NF-kB expr up)
Cc1nn(-c2ccccc2)c(N)c1N=Nc1ccccc1	APP 5'UTR act 156.3, NF-kB expr up 6.8
COc1cccc(CNS(=O)(=O)c2cc3c(cc2Br)CC(C)N3C(C)=O)c1 (stereo not drawn)	none (no result: APP 5'UTR act, NF-kB expr up)
CCn1c(C)nc2cc(C(=O)NNC(=S)Nc3ccc(Cl)cc3)ccc21	none (no result: APP 5'UTR act, NF-kB expr up)
COc1ccc(CC(=O)NCC(=O)N/N=C/c2sccc2C)cc1	hcDAF-12 act 6.4 (no result: APP 5'UTR act, NF-kB expr up)
Cc1ccc(S(=O)(=O)N/N=C/c2c[nH]c3ccccc23)cc1	ssDAF-12 act 0.9
CN(C(=O)c1cccc(NC(=O)c2ccco2)c1)c1ccccc1	none (no result: APP 5'UTR act, NF-kB expr up)
O=C(/C=C/c1ccc(S(=O)(=O)N2CCOCC2)cc1)NC(=S)Nc1ccc(N2CCOCC2)cc1	none
Fc1cccc(/C=N/Nc2nccnc2Cl)c1	hgDAF12 agonist 13 (no result: APP 5'UTR act, NF-kB expr up)
O=C(c1ccc(Cl)cc1)c1cnc(Nc2ccccc2Cl)s1	hgDAF12 agonist 13
COC(=O)[C@]1(C)N[C@H](CN(C)C(C)=O)[C@@H]2C(=O)N(Cc3ccccc3)C(=O)[C@@H]21	ssDAF-12 act 3.7 (no result: APP 5'UTR act, NF-kB expr up)
Cc1ccc(-c2nc3ccc(Cl)cn3c2Cc2ccccc2C(F)(F)F)cc1	none (no result: APP 5'UTR act, NF-kB expr up)
Cc1nc2cc(NC(=O)Nc3cccc([N+](=O)[O-])c3)ccc2n1C	hgDAF12 agonist 11 (no result: APP 5'UTR act, NF-kB expr up)
Cc1ccc(NC2Sc3ccccc3NC2=O)cc1 (stereo not drawn)	ssDAF-12 act 1.0, hgDAF12 agonist 15
Cc1ccc(-c2nc3ncccn3c2NC(=O)c2cccc(C)c2)cc1	none (no result: APP 5'UTR act, NF-kB expr up)
O=C(CCc1nc(-c2ccccc2F)no1)NCCc1c[nH]c2ccccc12	none (no result: APP 5'UTR act, NF-kB expr up)
Cc1nn(CC(=O)OC(C)C(=O)Nc2ccccc2[N+](=O)[O-])c(C)c1[N+](=O)[O-] (stereo not drawn)	ssDAF-12 act 3.5
COc1ccc(/C=C2\SC(=O)N(CC(=O)N(C)C3CCS(=O)(=O)C3)C2=O)cc1 (stereo not drawn)	ssDAF-12 act 1.0 (no result: APP 5'UTR act, NF-kB expr up)
Cc1cc2ccccn2c1C(=S)NC(=O)c1ccccc1	none
CCOc1ccc(-n2c(SCC(=O)Nc3ccc(S(=O)(=O)Nc4nccs4)cc3)nnc2-c2ccccc2)cc1	none (no result: APP 5'UTR act, NF-kB expr up)
CCC(=O)Nc1cccc(-c2nc3ccc(C)cc3o2)c1	none (no result: APP 5'UTR act, NF-kB expr up)
C#CCSc1nnc(-c2ccc(O)cc2)o1	hgDAF12 agonist 11
O=c1cc(N2CCc3ccccc32)[nH]c(=O)n1Cc1ccc(F)cc1	hcDAF-12 act 5.8
O=C(CC(=O)c1ccccc1O)c1cccc(F)c1	none (no result: hcDAF-12 act, ssDAF-12 act, hgDAF12 agonist)
COc1ccc(-c2cc(-c3ccccc3)c(C#N)c(S(C)(=O)=O)n2)cc1	NF-kB expr up 6.3
O=S1(=O)c2ccc(Br)cc2OC[C@@H](Cc2ccccc2)N1Cc1cn(Cc2ccc(F)cc2)nn1	none (no result: APP 5'UTR act, NF-kB expr up)
O=C(COc1ccccc1CNCc1ccccc1)Nc1ccccc1	hgDAF12 agonist 11 (no result: APP 5'UTR act)
COC(=O)[C@H](C)NC(=O)[C@@H]1CCCN1C(=O)CNP(=O)(OCc1ccccc1)OCc1ccccc1	none (no result: APP 5'UTR act, NF-kB expr up)
Cc1ccnc(N2C(=O)c3cccc4c([N+](=O)[O-])ccc(c34)C2=O)c1	NF-kB expr up 4.7
COc1ccc(CN(C)S(=O)(=O)c2nnc(NC(=O)c3ccc(C)cc3)s2)cc1OC	none (no result: APP 5'UTR act, NF-kB expr up)
C/C(=N\NC(=O)c1cc(-c2ccccc2)nc2ccccc12)c1ccc(Cl)cc1	none (no result: APP 5'UTR act, NF-kB expr up)
CC(OC(=O)c1n[nH]c2ccccc12)C(=O)Nc1ccccc1[N+](=O)[O-] (stereo not drawn)	ssDAF-12 act 1.0 (no result: APP 5'UTR act, NF-kB expr up)
O=C(Cn1c2[n+](c3ccc(C(F)(F)F)cc31)CCCCC2)Nc1ccccc1	hcDAF-12 act 5.9
Cc1ccc(C=NNC(=O)CSc2nc3sc4c(c3c(=O)n2-c2ccccc2)CCCC4)s1	none (no result: APP 5'UTR act, NF-kB expr up)
Cc1[nH]c2ccccc2c1/C=N\NC(=O)CNc1ccc2c(c1)OCO2	none
O=C1c2cccc3c([N+](=O)[O-])ccc(c23)C(=O)N1Cc1cccnc1	NF-kB expr up 3.8
CN(C)c1ccc(NC(=O)c2ccc([N+](=O)[O-])cc2Cl)cc1	hgDAF12 agonist 12
COc1ccc(S[C@]2(C(=O)N3CCN(C(C)=O)CC3)CC(=O)N(C(=O)/C=C/c3ccccc3)[C@@H]2c2ccc(OC)cc2)cc1	none (no result: APP 5'UTR act, NF-kB expr up)
O=C1CSc2ccc(C(=O)N3CCCC(C(=O)N4CCCC4)C3)cc2N1 (stereo not drawn)	none (no result: APP 5'UTR act, NF-kB expr up)
Clc1ccc([C@H]2OC[C@@]3(CNCc4ccccn4)CS[C@H](c4ccc(Cl)cc4)N23)cc1	none (no result: APP 5'UTR act, NF-kB expr up)
O=C(NCCCc1ccccc1)[C@H](Cc1c[nH]c2ccccc12)NC1(C(=O)NCCc2c[nH]c3ccccc23)CCC1	none (no result: APP 5'UTR act, NF-kB expr up)
O=C(NC1=NCCS1)c1ccccc1Cl	none (no result: APP 5'UTR act, NF-kB expr up)
CC(C)N=c1scc(-c2ccco2)n1/N=C/c1ccc(O)c(O)c1	NF-kB expr up 9.56
O=C(Nc1cccc(Br)c1)OC1CC2CC1[C@H]1CCCCN1C2 (stereo partly drawn)	none (no result: APP 5'UTR act, NF-kB expr up)
Cc1cccc(-n2nnc(C(=O)Nc3ccc(F)cc3)c2N)c1	NF-kB expr up 5.1, hgDAF12 agonist 12
Nc1ccc(C(=O)c2cccs2)cn1	hcDAF-12 act 5.8 (no result: APP 5'UTR act, NF-kB expr up)
O=C(Nc1ccc2c(c1)OCCO2)c1ccc(Br)o1	APP 5'UTR act 136, NF-kB expr up 4.9, hgDAF12 agonist 12
Cc1cc(NC(=O)CSc2nc3ccccc3cc2C#N)no1	none (no result: APP 5'UTR act, NF-kB expr up)
CCOC(=O)COc1ccc2c3c(c(=O)oc2c1C)CCC3	NF-kB expr up 4.8
O=C(Nc1ccc(F)cc1)OCc1cn(Cc2cc(F)cc(F)c2)nn1	none (no result: APP 5'UTR act, NF-kB expr up)
CC1=NC(=O)C(N=Nc2ccccc2C(=O)O)N1c1ccccc1 (stereo not drawn)	none
Cc1ccc(C(=O)C2CCN(CC(=O)N3CCOCC3)CC2)cc1	none (no result: APP 5'UTR act, NF-kB expr up)
Cc1nc2ccc(NC(=O)Cc3ccccc3F)cc2s1	NF-kB expr up 6.8
Cc1cccn2cc(CCNC(=O)c3ccc(Br)o3)nc12	hcDAF-12 act 6.0, ssDAF-12 act 1.3
CCc1ccccc1NC(=O)C1CCC(=O)N(c2ccc(OC)cc2)C1c1ccc(OC)cc1 (stereo not drawn)	none (no result: APP 5'UTR act, NF-kB expr up)
COc1cccc(-c2nnc(SCC(=O)OC(C)C)n2-c2ccc(Cl)cc2)c1	none (no result: APP 5'UTR act, NF-kB expr up)
Cc1cccc(/C=N\NC(=O)c2ccc(Cl)cc2)c1O	NF-kB expr up 4.3
COc1cccc(-n2c(O)c(C=NCc3ccccn3)c3ccccc3c2=O)c1	none (no result: APP 5'UTR act, NF-kB expr up)
CC(C)n1nnnc1C1c2ccccc2C(=O)N1CCc1ccccc1F (stereo not drawn)	hcDAF-12 act 5.7, hgDAF12 agonist 15 (no result: APP 5'UTR act, NF-kB expr up)
c1ccc(CSc2nnc(-c3cccnc3)o2)cc1	none
COc1ccc(C(=O)OCC(=O)c2ccc(CNC(C)=O)s2)cc1	none (no result: APP 5'UTR act, NF-kB expr up)
COc1ccc(C(=O)Cc2ccc3c(c2)OCO3)c(O)c1	ssDAF-12 act 1.4
COC(=O)C1=C(C)N(CC(C)C)C(=S)NC1c1cccc(F)c1 (stereo not drawn)	ssDAF-12 act 1.0 (no result: APP 5'UTR act, NF-kB expr up)
C#CCSc1nnc(-c2cccc3ccccc23)o1	ssDAF-12 act 1.7 (no result: NF-kB expr up)
COC[C@@H]1CCCN1c1cccc2c1S(=O)(=O)N(C1CC1)CC[C@@H](C)O2	none (no result: APP 5'UTR act, NF-kB expr up)
CCCCC[C@@H](C)N1C[C@@H](COCc2ccccc2)Oc2cc(N3CCC[C@H]3CO)ccc2S1(=O)=O	ssDAF-12 act 0.9 (no result: APP 5'UTR act, NF-kB expr up)
Oc1ccc(Cl)cc1C1=NNC(c2cccs2)C1 (stereo not drawn)	hcDAF-12 act 5.7, hgDAF12 agonist 14 (no result: APP 5'UTR act, NF-kB expr up)
C=C1CSc2nc(=O)c3c4c(sc3n21)CCC4	none (no result: APP 5'UTR act, NF-kB expr up)
O=C(Nc1cccc2cccnc12)c1cccnc1	none
COc1ccc(OC)c(CN2C(=O)c3ccnn3CC2(C)c2nnnn2C2CCCC2)c1 (stereo not drawn)	none (no result: APP 5'UTR act, NF-kB expr up)
